The panel holds about 79,000 compounds, 15% with a hit somewhere; the sample as a whole holds those more often. Values without a mark were called inactive. The source made the active and inactive calls. Rule as the data show it: active = growth inhibition above about 70%; inactive = the rest.
Columns and labels:
[1] = NCI Yeast Anticancer Drug Screen. Data for the wt1 strain (AID 149);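 also: 0% = growth of vehicle-treated wt1 cultures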; details: S. cerevisiae wt1 strain (SPY 50644) growth inhibition, active compounds read high
Summary of the method: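 Using yeast strain wt1, compound-induced growth inhibition was determined against vehicle-treated cultures.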

[2] = NCI Yeast Anticancer Drug Screen. Data for the rad50EPP+ strain (AID 151);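 also: 0% = growth of vehicle-treated control cultures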; details: S. cerevisiae rad50 mutant strain, active compounds read high
Summary of the method: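 Read-out is yeast growth inhibition relative to vehicle; cells used were the rad50EPP+ strain.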

[3] = NCI Yeast Anticancer Drug Screen. Data for the mgt1 strain (AID 153); details: S. cerevisiae mgt1 mutant growth inhibition, active compounds read high
Summary of the method: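 Measured: inhibition of mgt1 yeast growth by compound, normalized to vehicle-treated cultures.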

[4] = NCI Yeast Anticancer Drug Screen. Data for the rad50 strain (AID 155);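 also: 0% = growth of vehicle-only cultures of the same strain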; details: S. cerevisiae rad50 strain growth inhibition, active compounds read high
Summary of the method: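 Relative growth inhibition (compound vs vehicle) was measured in yeast with a defined repair-gene alteration.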

[5] = NCI Yeast Anticancer Drug Screen. Data for the mec2-1 strain (AID 157); details: S. cerevisiae mec2-1 strain, active compounds read high
Summary of the method: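 Using mec2-1 yeast: add compound, measure growth, express inhibition versus vehicle-treated cultures.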

[6] = NCI Yeast Anticancer Drug Screen. Data for the sgs1 mgt1 strain (AID 161);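 also: 0% = growth of cultures given vehicle only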; details: S. cerevisiae sgs1 mgt1 strain, active compounds read high
Summary of the method: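 Percent growth inhibition was derived by comparing compound-exposed mutant yeast with vehicle-exposed cultures. The strain carries alterations in DNA damage repair.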

[7] = NCI Yeast Anticancer Drug Screen. Data for the cln2 rad14 strain (AID 165);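 also: 0% = growth equal to vehicle treated cultures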; details: S. cerevisiae cln2 rad14 strain, active compounds read high
Summary of the method: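 Yeast strain cln2 rad14, bearing defects in cell cycle control and DNA repair, serves as the test system; values reflect growth inhibition compared with vehicle.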

[8] = NCI Yeast Anticancer Drug Screen. Data for the bub3 strain (AID 167); details: S. cerevisiae bub3 mutant strain, active compounds read high
Summary of the method: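 Screening used yeast with an engineered genetic alteration affecting cell cycle control. Compound-exposed cultures were compared with vehicle cultures, and reduced growth was taken as inhibition.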

[9] = NCI Yeast Anticancer Drug Screen. Data for the wt2 strain (AID 169);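 also: 0% = growth of vehicle-treated yeast cultures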; details: S. cerevisiae wt2 strain growth inhibition, active compounds read high
Summary of the method: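 Treated yeast vs. vehicle-treated yeast: growth inhibition determined.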

[10] = NCI Yeast Anticancer Drug Screen. Data for the mlh1 strain (AID 171);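 also: 0% = growth of vehicle-treated control cultures of the same strain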; details: S. cerevisiae mlh1 strain growth inhibition, active compounds read high
Summary of the method: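 A yeast strain with a defined genetic lesion serves as the test organism. Cultures receive compound or vehicle, and growth is measured.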

[11] = NCI Yeast Anticancer Drug Screen. Data for the sgs1 strain (AID 173);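 also: 0% = growth of vehicle-only control cultures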; details: S. cerevisiae sgs1 mutant, active compounds read high
Summary of the method: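 A genetically defined yeast mutant is incubated with the test compound, and its growth is compared to that of the same strain given vehicle.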

[12] = NCI Yeast Anticancer Drug Screen. Data for the mlh1 rad18 strain (AID 175); details: S. cerevisiae mlh1 rad18 strain growth inhibition, active compounds read high
Summary of the method: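 Steps: expose repair-defective yeast to compound; measure growth; express inhibition against vehicle-treated controls.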

[13] = NCI Yeast Anticancer Drug Screen. Data for the rad18 strain (AID 177); details: S. cerevisiae rad18 mutant growth inhibition, active compounds read high
Summary of the method: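 Measured value is growth inhibition of a yeast strain bearing a DNA repair alteration, referenced to vehicle-treated cells.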

[14] = NCI Yeast Anticancer Drug Screen. Data for the rad52 strain (AID 147);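 also: 0% = growth of vehicle-treated control cultures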; details: S. cerevisiae rad52 mutant growth inhibition, active compounds read high
Summary of the method: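 Here a repair-compromised yeast strain receives each compound; its growth is then quantified and normalised to vehicle-only controls.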

[15] = NCI Yeast Anticancer Drug Screen. Data for the rad14 strain (AID 159);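 also: 0% = growth of vehicle-treated control cultures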; details: S. cerevisiae rad14 strain growth inhibition, active compounds read high
Summary of the method: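 Screen for anticancer potential: a yeast strain altered in DNA damage repair is grown with compound, and reduced growth is quantified against vehicle controls.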

[16] = NCI Yeast Anticancer Drug Screen. Data for the CLN2oe strain (AID 163);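 also: 0% = growth of vehicle-only control cultures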; details: S. cerevisiae CLN2oe strain, active compounds read high
Summary of the method: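 Whole-cell yeast growth assay. A strain engineered for altered cell-cycle control received compound, and inhibition relative to vehicle-treated cultures was recorded.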

[17] = at 5.0 µM (retest, dose inferred, filed as 0.5)
[18] = at 50.0 µM (retest, dose inferred, filed as 5.0)

## O=Nc1c(NO)ccc2nn(-c3ccccc3)nc12
[1]; at 1.2 µM
  growth inhibition: 12%
[1]; at 3.7 µM
  growth inhibition: 27%
[1]; at 11.0 µM
  growth inhibition: 96% (active)
[1]; at 33.0 µM
  growth inhibition: 98% (active)
[1]; at 100.0 µM
  growth inhibition: 96% (active)
[2]; at 1.2 µM
  growth inhibition: 22%
[2]; at 3.7 µM
  growth inhibition: 33%
[2]; at 11.0 µM
  growth inhibition: 51%
[2]; at 33.0 µM
  growth inhibition: 65%
[2]; at 100.0 µM
  growth inhibition: 66%
[3]; at 1.2 µM
  growth inhibition: -1%
[3]; at 3.7 µM
  growth inhibition: 24%
[3]; at 11.0 µM
  growth inhibition: 98% (active)
[3]; at 33.0 µM
  growth inhibition: 98% (active)
[3]; at 100.0 µM
  growth inhibition: 99% (active)
[4]; at 1.2 µM
  growth inhibition: 12%
[4]; at 3.7 µM
  growth inhibition: 42%
[4]; [17]
  growth inhibition: 18%
[4]; at 11.0 µM
  growth inhibition: 96% (active)
[4]; at 33.0 µM
  growth inhibition: 97% (active)
[4]; [18]
  growth inhibition: 99% (active)
[4]; at 50.0 µM
  growth inhibition: 38%
[4]; at 100.0 µM
  growth inhibition: 98% (active)
[5]; at 1.2 µM
  growth inhibition: 9%
[5]; at 3.7 µM
  growth inhibition: 36%
[5]; [17]
  growth inhibition: 1%
[5]; at 11.0 µM
  growth inhibition: 95% (active)
[5]; at 33.0 µM
  growth inhibition: 98% (active)
[5]; [18]
  growth inhibition: 99% (active)
[5]; at 50.0 µM
  growth inhibition: 88.5% (active)
[5]; at 100.0 µM
  growth inhibition: 97% (active)
[6]; [17]
  growth inhibition: 14%
[6]; [18]
  growth inhibition: 99% (active)
[6]; at 50.0 µM
  growth inhibition: 87.2% (active)
[7]; [17]
  growth inhibition: 37%
[7]; [18]
  growth inhibition: 99% (active)
[7]; at 50.0 µM
  growth inhibition: 89.1% (active)
[8]; at 1.2 µM
  growth inhibition: 3%
[8]; at 3.7 µM
  growth inhibition: 45%
[8]; [17]
  growth inhibition: 1%
[8]; at 11.0 µM
  growth inhibition: 95% (active)
[8]; at 33.0 µM
  growth inhibition: 98% (active)
[8]; [18]
  growth inhibition: 99% (active)
[8]; at 50.0 µM
  growth inhibition: 90.4% (active)
[8]; at 100.0 µM
  growth inhibition: 97% (active)
[9]; at 1.2 µM
  growth inhibition: 25%
[9]; at 3.7 µM
  growth inhibition: 41%
[9]; at 11.0 µM
  growth inhibition: 96% (active)
[9]; at 33.0 µM
  growth inhibition: 99% (active)
[9]; at 100.0 µM
  growth inhibition: 98% (active)
[10]; at 1.2 µM
  growth inhibition: 6%
[10]; at 3.7 µM
  growth inhibition: 30%
[10]; at 11.0 µM
  growth inhibition: 97% (active)
[10]; at 33.0 µM
  growth inhibition: 98% (active)
[10]; at 100.0 µM
  growth inhibition: 98% (active)
[11]; at 1.2 µM
  growth inhibition: 61%
[11]; at 3.7 µM
  growth inhibition: 79% (active)
[11]; at 11.0 µM
  growth inhibition: 98% (active)
[11]; at 33.0 µM
  growth inhibition: 99% (active)
[11]; at 100.0 µM
  growth inhibition: 98% (active)
[12]; [17]
  growth inhibition: 77% (active)
[12]; [18]
  growth inhibition: 98% (active)
[12]; at 50.0 µM
  growth inhibition: 91.5% (active)
[13]; at 1.2 µM
  growth inhibition: 79% (active)
[13]; at 3.7 µM
  growth inhibition: 90% (active)
[13]; at 11.0 µM
  growth inhibition: 97% (active)
[13]; at 33.0 µM
  growth inhibition: 97% (active)
[13]; at 100.0 µM
  growth inhibition: 97% (active)

## C=CCC1=C(C)C(OC(=O)/C=C/c2ccccc2)CC1=O (stereo not drawn)
[14]; at 1.2 µM
  growth inhibition: -4%
[14]; at 3.7 µM
  growth inhibition: 0%
[14]; at 11.0 µM
  growth inhibition: 2%
[14]; at 33.0 µM
  growth inhibition: 5%
[14]; at 100.0 µM
  growth inhibition: 39%
[2]; at 1.2 µM
  growth inhibition: -1%
[2]; at 3.7 µM
  growth inhibition: 0%
[2]; at 11.0 µM
  growth inhibition: 6%
[2]; at 33.0 µM
  growth inhibition: 7%
[2]; at 100.0 µM
  growth inhibition: 15%
[3]; at 1.2 µM
  growth inhibition: -6%
[3]; at 3.7 µM
  growth inhibition: -2%
[3]; at 11.0 µM
  growth inhibition: -1%
[3]; at 33.0 µM
  growth inhibition: 2%
[3]; at 100.0 µM
  growth inhibition: 29%
[4]; at 1.2 µM
  growth inhibition: 2%
[4]; at 3.7 µM
  growth inhibition: 1%
[4]; [17]
  growth inhibition: 10%
[4]; at 11.0 µM
  growth inhibition: 2%
[4]; at 33.0 µM
  growth inhibition: 8%
[4]; [18]
  growth inhibition: 19%
[4]; at 50.0 µM
  growth inhibition: 2.25%
[4]; at 100.0 µM
  growth inhibition: 39%
[5]; at 1.2 µM
  growth inhibition: -4%
[5]; at 3.7 µM
  growth inhibition: -4%
[5]; [17]
  growth inhibition: -11%
[5]; at 11.0 µM
  growth inhibition: -4%
[5]; at 33.0 µM
  growth inhibition: 0%
[5]; [18]
  growth inhibition: -18%
[5]; at 50.0 µM
  growth inhibition: 5.6%
[5]; at 100.0 µM
  growth inhibition: 7%
[15]; at 1.2 µM
  growth inhibition: 1%
[15]; at 3.7 µM
  growth inhibition: 2%
[15]; at 11.0 µM
  growth inhibition: 4%
[15]; at 33.0 µM
  growth inhibition: 5%
[15]; at 100.0 µM
  growth inhibition: 18%
[6]; [17]
  growth inhibition: 23%
[6]; [18]
  growth inhibition: 39%
[6]; at 50.0 µM
  growth inhibition: 19.4%
[16]; at 1.2 µM
  growth inhibition: 2%
[16]; at 3.7 µM
  growth inhibition: 2%
[16]; at 11.0 µM
  growth inhibition: 5%
[16]; at 33.0 µM
  growth inhibition: 15%
[16]; at 100.0 µM
  growth inhibition: 28%
[7]; [17]
  growth inhibition: 17%
[7]; [18]
  growth inhibition: 36%
[7]; at 50.0 µM
  growth inhibition: 33.5%
[8]; at 1.2 µM
  growth inhibition: 7%
[8]; at 3.7 µM
  growth inhibition: 20%
[8]; [17]
  growth inhibition: 25%
[8]; at 11.0 µM
  growth inhibition: 33%
[8]; at 33.0 µM
  growth inhibition: 36%
[8]; [18]
  growth inhibition: 79% (active)
[8]; at 50.0 µM
  growth inhibition: 40.6%
[8]; at 100.0 µM
  growth inhibition: 47%
[9]; at 1.2 µM
  growth inhibition: -10%
[9]; at 3.7 µM
  growth inhibition: -11%
[9]; at 11.0 µM
  growth inhibition: -8%
[9]; at 33.0 µM
  growth inhibition: -5%
[9]; at 100.0 µM
  growth inhibition: 12%

Reference: PubChem BioAssay (NCI)
